From PubChem
CF NFkB block = cystic fibrosis NF-kB activation inhibition; KKLEB NF-kB-GFP reporter, PAF-induced, GFP fluorescence overnight; inhibition, % at 5 µM; hit rate 0.86% among 360,000;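 active means at least 50% inhibition at 5 µM, scaled per plate between neutral and stimulator controls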;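 further: PAF is a Pseudomonas aeruginosa culture filtrate used as stimulus; plate controls were PAF-stimulated DMSO wells for no effect and unstimulated DMSO wells for full effect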
HIF-2a inh = HIF-2a inhibition | hit rate 0.72% among 360,000 | 786-0 RCC cells HIF-2a reporter, luciferase luminescence, overnight | inhibition, % at 18.8 µM;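 active means inhibition of the luminescence signal of 40% or more relative to plate controls, in a single-dose primary screen at 18.75 µM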
TROY NFkB inh = blocks TROY-dependent signaling in reporter cells | Q293 LMP1-TROYcd NF-kB luciferase reporter, 4 h | inhibition, % at 10 µM | hit rate 0.98% among 360,000 | AID 1347056;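 active means compounds whose plate-normalised and pattern-corrected inhibition of the luciferase reporter signal at the single screening dose is 50% or more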
Peg3 promoter = Peg3 promoter activity inhibition; inhibition, % at 20 µM; HeLa PEG-Prom luciferase reporter, luminescence, overnight; hit rate 1.7% among 360,000; AID 588405;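 active means inhibition of at least 50% at 20 µM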
TWEAK-Fn14 inh = TWEAK-Fn14 signaling inhibition; TWEAK-stimulated Fn14 reporter cells, luciferase luminescence, 8 h; hit rate 2% among 360,000; inhibition, % at 10 µM; in the data active means inhibition above about 50%
KKLEB tox = CF airway cell cytotoxicity counter-screen | KKLEB CF airway cells viability, ATPlite luminescence, overnight; hits give low values; cells stimulated with P. aeruginosa culture filtrate | activity change (cytotoxicity), % at 5 µM | hit rate 0.36% among 360,000 | AID 602141;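 active means corrected activity change at or below -50% at 5 µM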
CF NFkB inh conf = CF NF-kB inhibition confirmation, single concentration | shares compounds with CF NFkB block | KKLEB CF airway cells, PAF-induced NF-kB-GFP fluorescence, overnight | inhibition, % at 5 µM | hit rate 64% among 1,300; in the data active means inhibition above about 40%;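 further: stimulus PAF is a Pseudomonas aeruginosa filtrate and not platelet activating factor; plate controls were DMSO wells with stimulus for no effect and unstimulated DMSO wells for full effect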
Starred values were filed as active, the others as inactive; · = no result given. Most compounds without a hit are left out; they make up all but 4% or so of the library.

SMILES	CF NFkB block	HIF-2a inh	TROY NFkB inh	Peg3 promoter	TWEAK-Fn14 inh	KKLEB tox	CF NFkB inh conf
C=C1C(=O)[C@]23C[C@H]1CC[C@H]2[C@]1(C)[C@@H](OC(C)=O)CC[C@@](C)(C(=O)O)[C@H]1C[C@@H]3O	92.5*	29.6	27.0	92.7*	79.0*	-18.7	92.6*
NC(Cc1ccc(F)cc1)c1csc(Nc2nccc(C(F)(F)F)n2)n1 (centres undefined)	-16.2	8.3	26.3	44.1	1.0	-1.7	·
O=C(c1ccccc1)C1OC1C(=O)c1ccccc1 (centres undefined)	56.1*	-55.5	-62.8	-17.9	69.9*	-12.5	53.9*
Cc1ccc(N=Cc2cc3c(cc2O)OC(N)=C(C#N)C3c2ccccc2)cc1 (centres undefined)	54.2*	35.0	-29.1	-8.0	3.3	17.6	74.3*
COc1ccc(N(CC(=O)NCc2ccccc2OC)S(=O)(=O)c2ccccc2)cc1	-8.0	6.2	-64.1	4.2	-26.3	0.9	·
Cc1ccc([N+](=O)[O-])cc1N=Nc1c(C)[nH]n(C(N)=S)c1=O	-11.5	6.4	-0.4	-3.7	-4.3	5.1	·
O=C1CC(=O)OC(c2ccc([N+](=O)[O-])cc2)O1	90.2*	85.9*	10.1	102.8*	102.0*	-22.4	111.3*
Cc1cc(C)c(C)c(S(=O)(=O)N2CCC(C(=O)NC3=NCCS3)CC2)c1C	-11.2	21.8	9.1	8.8	-7.2	0.0	·
COc1ccc(N(CCCN2C(=O)c3cccc4cccc(c34)C2=O)C(=O)c2ccncc2)cc1	50.1*	-76.4	1.6	-74.8	-6.6	-24.2	45.3*
C#CCOCC1CN(C)C(=O)O1 (centres undefined)	29.4	11.1	-15.8	4.0	-6.2	-7.9	·
COc1ccc2c(C(=O)c3ccc(Cl)cc3)n(CCCC(N)=O)[n+]([O-])c2c1	10.7	-5.7	11.0	2.7	3.1	-7.8	·
CCOCCn1c(N2CCCC2)nc2c1c(=O)n(C)c(=O)n2C	2.9	21.3	3.1	16.7	-9.9	2.5	·
CN1c2ccccc2C(C)(C)C12C=Nc1c(cc(N3CCOCC3)c3ccccc13)O2 (centres undefined)	20.0	9.3	31.0	29.9	23.9	-5.9	·
CC(=O)c1ccc(N2CCN(C(=O)c3cccs3)C(C)C2)c(F)c1 (centres undefined)	3.3	9.8	5.5	11.8	2.0	1.3	·
CCCn1c(-c2nonc2N)nc2ccccc21	65.6*	6.9	24.8	8.1	31.3	-28.0	61.1*
Oc1cc2c(cc1C(c1ccc(Cl)c(Cl)c1)N1CCCC1)OCO2 (centres undefined)	63.9*	29.4	16.0	31.1	16.2	-48.1	44.1*
OC(CNC1CCCC1)COc1ccc(-c2ccccc2)cc1 (centres undefined)	25.1	-25.3	-24.9	-4.5	-12.9	-4.9	·
CCCCCCc1cc2cc(C(=O)NCc3ccccc3)c(=N)oc2cc1O	33.6	3.7	47.9	21.9	-17.3	-1.2	·
O=C(Nc1ccc(Oc2ccc(NC(=O)Nc3ccc([N+](=O)[O-])cc3)cc2)cc1)Nc1ccc([N+](=O)[O-])cc1	52.5*	-3.4	26.1	46.3	86.8*	1.2	61.3*
Oc1c(C(c2ccccc2)N2CCCCC2)ccc2ccccc12 (centres undefined)	68.1*	11.0	-15.2	19.9	15.1	-31.1	26.8
CCOc1ccc(CCN2C(=S)N([C@@H](Cc3ccc(O)cc3)CN3CCC[C@@H]3CN3C(=S)NC[C@@H]3CC(C)C)C[C@@H]2Cc2ccc(O)cc2)cc1	55.4*	-48.4	32.2	100.7*	46.1	-16.3	-15.0
CC(C)C[C@@H](CN1CCCC1CN1C(=S)NC[C@@H]1Cc1ccc(O)cc1)N1C[C@H](Cc2ccc(O)cc2)N(CCc2ccccc2)C1=S (some centres undefined)	59.3*	-36.9	24.9	91.1*	64.6*	-11.3	61.0*
Oc1ccccc1Nc1nc(NCC2CCCO2)c2ccccc2n1 (centres undefined)	-6.5	-16.7	18.4	2.9	38.9	-0.5	·
Cc1ccc(-c2cc(C(F)F)nc(S(C)(=O)=O)n2)cc1	50.8*	9.8	17.7	98.4*	30.4	-33.2	-65.8
O=c1c2cc(F)ccc2sn1-c1ccccc1Cl	51.4*	-0.9	-3.4	24.4	-5.4	-9.9	31.4
SMILES	CF NFkB block	HIF-2a inh	TROY NFkB inh	Peg3 promoter	TWEAK-Fn14 inh	KKLEB tox	CF NFkB inh conf
COc1ccc2nc(Cl)cc(Cl)c2c1	-1.3	13.9	-4.3	-6.8	-28.7	-9.0	·
Cc1sc2ncnc(N3CCC(C(=O)NNC(=O)COc4ccccc4Cl)CC3)c2c1C	23.5	10.4	48.0	20.5	41.1	-15.0	·
CCCCC(=O)Nc1ccccc1C(=O)OCC(=O)c1ccc2c(c1)OCCO2	-3.6	-72.3	13.2	-67.4	10.2	-6.2	·
Cc1nc2sc3c(NCc4ccco4)ncnc3c2c2c1COC(C)(C)C2	72.3*	19.3	55.0*	-2.8	87.0*	-30.2	37.1
C[C@@H]1CN([C@H](C)CO)C(=O)c2cc(NC(=O)Nc3ccc(C(F)(F)F)cc3)ccc2O[C@H]1CN(C)S(=O)(=O)c1ccc(Cl)cc1	63.6*	-0.2	17.8	22.7	53.3*	-6.1	69.7*
O=C(N/N=C/c1cccnc1)c1ccccc1Cl	-13.5	-118.8	-58.2	-103.0	-16.9	-4.5	·
COc1ccc2c(COC(=O)[C@H](C)NS(=O)(=O)c3ccccc3F)cc(=O)oc2c1	0.6	-18.2	4.2	-12.0	-35.5	8.4	·
CC12CCC(=O)N1C(C(=O)Nc1cc(Cl)ccc1N1CCOCC1)CS2 (centres undefined)	16.0	-5.1	9.8	-191.9	-0.8	0.5	·
C=CCN1C(=O)C(CC(=O)NCC)SC1=Nc1ccccc1OC (centres undefined)	1.3	17.8	8.6	18.2	-0.5	13.3	·
COc1ccc2ncn(-c3ccccc3)c2c1	58.5*	12.2	11.6	-3.3	30.0	-6.1	57.0*
O=C(NC1CCCC1)N[C@@H]1C=C[C@@H](CC(=O)N2CCOCC2)O[C@@H]1CO	·	9.5	·	·	·	·	·
NS(=O)(=O)c1ccc(CCNC(=O)C2CC(=O)N(Cc3ccccc3Cl)C2)cc1 (centres undefined)	-10.6	5.8	3.5	7.0	-3.7	-12.1	·
Cc1cc(C)cc(NC(=O)/C=C/c2ccc([N+](=O)[O-])s2)c1	-12.9	-17.9	-46.7	-23.2	-4.3	-7.2	·
O=C(NCCn1cc(SCc2ccc(F)cc2)c2ccccc21)c1c(F)cccc1F	-4.7	-22.7	27.1	13.6	38.4	1.4	·
Cc1cc(C(=O)NNC(=S)NC2CCCCC2)cs1	1.2	-206.2	-47.4	-150.5	-0.7	4.4	·
COc1ccc(-n2nnnc2S(=O)(=O)Cc2ccc(C(=O)O)cc2)cc1	89.4*	12.3	19.6	36.8	-7.4	-42.1	90.6*
CC(C)c1ccc(NC(=O)Nc2nc(C(N)CCc3ccccc3)cs2)cc1 (centres undefined)	54.3*	23.4	8.4	98.4*	-1.3	-44.4	12.2
CC(OC(=O)/C=C/c1ccco1)C(=O)NC1CCCCC1C (centres undefined)	4.1	-7.5	12.1	0.7	1.0	6.3	·
